Reference: PubChem BioAssay (NCATS)
Records with an inconclusive call do not appear. A call without a number means that no potency is given here. Active and inactive are the calls of the source. Calls follow the shape of the dose curve; as a rule, active = well fitted curve in the direction sought with a large enough effect; inconclusive = small, poorly fitted or top-dose-only effect, or another doubt; inactive = no such curve, though single readings can be large; an effect the other way counts as inactive or inconclusive.

Experiments:
[1] = target: Aldehyde dehydrogenase, mitochondrial (Homo sapiens) (UniProt P05091); assay: qHTS for Inhibitors of the Aldehyde Dehydrogenase Family (ALDH2) Primary screen (AID 2061308); also: nearly all actives have a fitted effect of over 55% in size
[2] = target: Retinaldehyde dehydrogenase 3 (Homo sapiens) (UniProt P47895); assay: qHTS for Inhibitors of the Aldehyde Dehydrogenase Family (ALDH1A3) Primary screen (AID 2061315)

SMILES	Potency [1]	Potency [2]
Cc1ccc(-c2ccc(=O)n(CC(=O)NCCc3ccccc3)n2)cn1	inactive	inactive
Cc1cc(C)c(-c2nnc(NC(=O)Nc3ccc4ccccc4c3)s2)c(C)c1	inactive	inactive
O=[S+]1([O-])N=C(Oc2cccnc2)c2ccccc21	inactive	inactive
O=[N+]([O-])c1ccc(CSc2nc3ncc(Br)cc3[nH]2)cc1	inactive	inactive
CNc1nc(-c2ccc3c(N)n[nH]c3c2)cc(N2CC(C(=O)NC3CCCCC3)CCC2C)n1 (configuration not stated)	inactive	inactive
O=C(Nc1ccccc1)C1CCN(c2nc(-c3ccc(Br)cc3)cs2)CC1	inactive	inactive
O=C(Nc1nnc(-c2ccncc2)s1)Nc1cccc2ccccc12	inactive	inactive
CCCCNc1nc(C)nc2c1nc(-c1ccccc1)n2CC(C)(C)CN(C)C	inactive	inactive
Cc1cc(C)nc(NC(=S)N2CC3CN(c4ccc(Cl)cc4C(F)(F)F)CC3C2)c1 (configuration not stated)	inactive	inactive
O=c1[nH]c(CCl)nc2sc3c(c12)CCCC3	inactive	inactive
C/C=C/c1ccc2c(c1)[C@@H](C)[C@H](c1ccc(O)cc1)O2	inactive	inactive
CN1CCOc2cc(S(=O)(=O)N3CCN(S(=O)(=O)c4c(F)cccc4F)CC3)cnc21	inactive	inactive
COc1ccc(-c2nc3ccccc3c(=O)n2Cc2ccco2)cc1COc1c(C)cccc1C	inactive	inactive
Cc1ccccc1-c1nnc(NC(=O)Nc2ccc3ccccc3c2)s1	inactive	inactive
Cc1ccc(OCCn2c(CCNC(=O)C3CCNCC3)nc3ccccc32)cc1	inactive	inactive
O=c1c2ccccc2nc(-c2ccccc2O)n1Cc1ccccc1	inactive	inactive
Brc1ccc(-c2csc(N3CCOCC3)n2)cc1	inactive	inactive
Cc1cn([C@H]2C[C@H](N[S+](=O)([O-])Cc3ccc([N+](=O)[O-])cc3)[C@@H](CO)O2)c(=O)[nH]c1=O	inactive	inactive
CC(C)c1ccccc1-c1ncc(N)c(NCc2ccc(-c3cccnc3)cc2)n1	inactive	inactive
Cc1ccc(OCCn2c(CCN[S+](=O)([O-])C3CCCCC3)nc3ccccc32)cc1	inactive	inactive
C=CCNc1oc(-c2cccc3ccccc23)nc1C#N	inactive	inactive
COC(=O)c1ccccc1NC(=O)c1ccc(F)cc1F	inactive	inactive

SMILES	Potency [1]	Potency [2]
CCOc1ccc(C(=O)Nc2ccc(-c3nc4ccccc4[nH]3)cc2)cc1[N+](=O)[O-]	inactive	inactive
COc1ccc(OC)c(-c2nnc3n2N=C(c2ccc(OC)c(OC)c2)CS3)c1	inactive	inactive
Cc1cc(C)n2ncc(C(=O)Nc3ccc(C(F)(F)F)cc3)c2n1	inactive	inactive
CC(Oc1ccc2[nH]nc(/C=C/c3cnn(CCO)c3)c2c1)c1c(Cl)cncc1Cl (configuration not stated)	inactive	inactive
O=C(N1CCc2cc([S+](=O)([O-])N3CCN([S+](=O)([O-])c4c(F)cccc4F)CC3)ccc2C1)C(F)(F)F	inactive	inactive
Nc1cccc(OCCn2c(CCNC(=O)C3CCCCC3)nc3ccccc32)c1	inactive	inactive
Cc1cc(C)nc(NC(=S)N2CCN(c3noc4ccccc34)CC2)c1	inactive	inactive
Cc1cc(C)nc(NC(=S)N2CCN(c3cccc4nccn34)CC2)c1	inactive	inactive
COC(=O)c1c(NC(=O)COC(=O)c2ccc(Cl)cc2[N+](=O)[O-])sc2c1CCCCC2	inactive	inactive
O=C(Nc1cccc(C(=O)O)c1)Nc1nnc(-c2ccncc2)s1	inactive	inactive
Cc1nc(C)c2c(n1)N(Cc1ccc(-c3ccccc3-c3nn[nH]n3)cc1)C(=O)CC2	inactive	inactive
Cc1cc(N[S+](=O)([O-])c2ccc(NC(=O)Cc3ccc(F)c(F)c3)cc2)no1	inactive	inactive
Cc1cc2c(s1)c1cnn(Cc3cccc(C(F)(F)F)c3)c(=O)c1n2C	inactive	inactive
O=[S+]([O-])(Nc1ccc(N2CCNCC2)cc1)c1ccc(NCc2ccc(Br)cc2O)cc1	inactive	inactive
COc1cc(-c2csc(N3CCC(C(N)=O)CC3)n2)cc(OC)c1OC	inactive	inactive
COc1ccc(/C=C2/C(=O)Nc3ccccc32)cc1O	inactive	inactive
COc1ccc2nc(-c3ccc(C#N)cc3)sc2c1	inactive	inactive
COc1ccc(C2Nc3ccccc3C(=O)N2Cc2ccccc2OC)cc1COc1c(C)cc(NC(C)=O)cc1C (configuration not stated)	inactive	inactive
CC(Nc1nc(-c2ccccc2C(F)(F)F)nc2ccccc12)c1ccc(-c2ccccc2)cc1 (configuration not stated)	inactive	inactive
O=C1CCCC2=C1C(c1[nH]ncc1Cl)N=C(Nc1nc3ccc(Cl)cc3o1)N2 (configuration not stated)	inactive	inactive
Cc1nnc(-c2cnn(C)c2N)n1CCCc1cccnc1	inactive	inactive
Cc1cc2c(s1)c1cnn(Cc3cccc4cccnc34)c(=O)c1n2C	inactive	inactive

SMILES	Potency [1]	Potency [2]
CCN(CC)CCCC(C)n1c(-c2ccccc2)nc2c(NCCO)nc(C)nc21 (configuration not stated)	inactive	inactive
Nc1cccc([S+](=O)([O-])N2CCCN([S+](=O)([O-])c3cccc(N)c3)CC2)c1	inactive	inactive
COC(=O)c1sc2c(c1-c1nc3ccccc3s1)CCNC2	inactive	inactive
CCC/C=C\C=C/CCc1cc(O)c([C@@H]2O[C@H](CO)[C@@H](O)[C@H](O)[C@H]2O)c(O)c1C(=O)OC	inactive	inactive
C#CCOc1cccc(-c2nnc3n2N=C(c2ccc(OC)c(OCC(C)=O)c2)CS3)c1	inactive	inactive
CC1(C)CCc2cc(S(=O)(=O)N3CCN(S(=O)(=O)c4c(F)cccc4F)CC3)ccc2O1	inactive	inactive
COc1cc(O)c(C(CC(=O)N2CC(C)NC(C)C2)c2ccc3c(c2)OCO3)c(OC)c1 (configuration not stated)	inactive	inactive
Cc1ccc(S(=O)(=O)Nc2cccc(C(=O)Nc3nc(-c4ccccc4)cs3)c2)cc1	inactive	inactive
CC(=O)O[C@@H]1C=C2[C@H](CC[C@@]3(C)[C@@]2(O)CC[C@H]2Cc4c([nH]c5ccccc45)[C@@]23C)O[C@@H]1C(C)(C)O	inactive	inactive
CC1(C)CC(=O)C2=C(C1)NC(Nc1nc3ccccc3o1)=NC21CCCCC1	inactive	inactive
Cc1ccccc1C(=O)N1CCc2cc(-n3cc(NC(=O)Cc4ccccc4)cn3)ccc21	inactive	inactive
CCOC(=O)C1CCN(C(=O)C(C)(C)NC(=O)Nc2ccc(Oc3ccccc3)cc2)CC1	inactive	inactive
Cc1ccsc1CNc1ncnc2ccc(-c3ccc4c(c3)OCO4)cc12	inactive	inactive
O=C(Cn1nc(-c2ccccc2)ccc1=O)NCCc1ccccc1	inactive	inactive
Cc1nnc(-c2ccccc2[N+](=O)[O-])n1CCCn1ccnc1	inactive	inactive
CN(C)S(=O)(=O)c1ccc(-c2nc(NCc3ccc(-c4ccnc(C(F)(F)F)c4)cc3)c3ccccc3n2)cc1	inactive	inactive
Cc1nc(CN(C)c2ncnc3ccc(-c4ccc5c(c4)OCO5)cc23)cs1	inactive	inactive
COc1cccc(-c2ccc3ncnc(NCc4cccc(C)c4)c3c2)c1	inactive	inactive
FC(F)(F)c1ccccc1-c1nc(NCc2ccc(Br)cc2)c2ccccc2n1	inactive	inactive
Cc1ccc(OCCn2c(CCNC(=O)c3cccc4ccccc34)nc3ccccc32)cc1	inactive	inactive
CS(=O)(=O)c1ccc(C(=O)OCC(=O)N2CCC(c3ccccc3)CC2)cc1[N+](=O)[O-]	inactive	inactive
C/C=C/C(=O)OC1/C=C/C(O)C(OC(C)=O)CCC(=O)OC1C (configuration not stated)	inactive	inactive

SMILES	Potency [1]	Potency [2]
CCCn1c(C)nc2c(NCCCCN3CCCC3)nc(C)nc21	inactive	inactive
Cc1ccc(-c2csc(N3CCC(C(N)=O)CC3)n2)cc1	inactive	inactive
Cc1ccc(C(=O)NC(c2ccco2)c2cc(Cl)c3cccnc3c2O)cc1 (configuration not stated)	inactive	inactive
Cc1ccc(OCCn2c(CCNC(=O)c3cccc(C#N)c3)nc3ccccc32)cc1	inactive	inactive
Cn1cncc1CNc1ncnc2ccc(-c3ccc4c(c3)OCO4)cc12	inactive	inactive
CCC(=O)NC(c1ccc(C)cc1)c1cc([N+](=O)[O-])c2cccnc2c1O (configuration not stated)	inactive	inactive
CC(C)c1cc2c(s1)c1cnn(Cc3ccccc3F)c(=O)c1n2C	inactive	inactive
O=C1c2ccccc2C(=O)N1c1ccc(Cl)cc1	inactive	inactive
Oc1ccc(CCc2ccccc2F)c2cccnc12	inactive	inactive
Cc1nc(C(C)N(C)c2ncnc3ccc(-c4ccc5c(c4)OCO5)cc23)cs1 (configuration not stated)	inactive	inactive
N#Cc1nc(-c2cccc3ccccc23)oc1N	inactive	inactive
Cn1ccc2cc(S(=O)(=O)N3CCN(S(=O)(=O)c4c(F)cccc4F)CC3)ccc21	inactive	inactive
CC(C)(C)OC(=O)Cc1nnc(-c2cc3ccccc3[nH]2)o1	inactive	inactive
COC(=O)C12C(=O)C(C)=C(O)C1(C)C(C)=CC1C3(CO)CCC(O)C(C)(C)C3CCC12C (configuration not stated)	inactive	inactive
Cc1cccc(-c2csc(N3CCC(C(N)=O)CC3)n2)c1	inactive	inactive
CCOc1ccc(CCNC(=O)c2ccnn2Cc2cccc(C)c2)cc1OCC	inactive	inactive
FC(F)(F)c1ccc(CNc2nc(-c3ccccc3C(F)(F)F)nc3ccccc23)cc1	inactive	inactive
CCOc1cc(F)c(CCNC(=O)c2cc3sccc3n2Cc2ccccc2)cc1OCC	inactive	inactive
CC(C)(C)n1nc(Cc2cccc3ccccc23)c2c(N)ncnc21	inactive	inactive
CNC(=O)c1cnn2c(C)cc(C)nc12	inactive	inactive
